In PubChem BioAssay (NCATS) one finds Potency, viability (% of control) and viability, % of control data, which are given here for nine compounds.

Assay [1] is described as follows: Viability qHTS for spleen associated tyrosine kinase inhibitor (SYKi) naive MV4-11 cells (AID 1963823). Note: nearly all actives have a fitted effect of over 40% in size. The following applies: MV4-11 AML viability, CellTiter-Glo luminescence, 72 h; series mostly up to 45 µM. The essentials:
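SYKi-naive MV4-11 AML cells, 500 per well, were exposed to library compounds for 72 hr at 37 C, 5% CO2. Viability was then read by CellTiter-Glo luminescence after 10 min at room temperature.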
On the technique in general: Quantitative high-throughput screening tests each substance at several concentrations.

The nature of assay [2]: Viability qHTS for spleen associated tyrosine kinase inhibitor (SYKi) drug resistant MV4-11 cells (AID 1963824). Note: nearly all actives have a fitted effect of over 35% in size. The following applies: SYKi-resistant MV4-11 viability, CellTiter-Glo, 72 h; series mostly up to 45 µM. The essentials:
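SYK inhibitor-resistant MV4-11 AML cells, 500 per well, added to predispensed compounds and incubated 72 hr at 37 C, 5% CO2. Viability measured by CellTiter-Glo luminescence after 10 min at room temperature.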

Results filed as inconclusive are left out. Values without a mark were called inactive. Activity calls are given as the source filed them. Calls come from the whole dose curve; as a rule, active = well fitted cell-killing curve with a large enough effect; inconclusive = small, poorly fitted or top-dose-only effect, or effect the other way; inactive = no such curve, though single readings can be large or run the other way.
Potency is the fitted concentration of half-maximal effect.

For `CCC1CC2C(C)=CC3CCCCC3C2(C)C2(OC(=O)C(C)(O)OC2=O)O1` (stereo not drawn), the figures for the Potency in assay [1] and in assay [2] were 12.8 µM (active) and 10.1 µM (active), respectively.

`C=CC(C)(C)C12Nc3c(ccc4c3OC(C)(C)C=C4)C1(O)CC1C(=O)N3CCCC3C(=O)N12` (stereo not drawn): the Potency result in assay [1] is “inactive”. Moreover, the Potency in assay [2] is 4.47 µM (active).

As for `C=C1C[C@]23C[C@H]1CC[C@H]2[C@@]12C=C[C@H](O)[C@@](C)(C(=O)O1)[C@H]2[C@@H]3C(=O)O`, the Potency entry in assay [1] and in assay [2] was “inactive” throughout.

`C=C(NC(=O)C(=C)NC(=O)c1csc(C2=NC3c4csc(n4)C4NC(=O)c5csc(n5)C(C(C)(O)C(C)O)NC(=O)C5CSC(=N5)/C(=C/C)NC(=O)C(C(C)O)NC(=O)c5csc(n5)C3(CC2)NC(=O)C(C)NC(=O)C(=C)NC(=O)C(C)NC(=O)C(C(C)CC)NC2C=Cc3c(C(C)O)cc(nc3C2O)C(=O)OC4C)n1)C(N)=O` (stereo not drawn): the Potency in assay [1] is 1.3 µM (active); in assay [2] it was 0.58 µM (active).

`C1CCC[C@H]2CCCN3CC[C@@H](CCCCCC[C@@H]4CCCN5CC[C@@H](CC1)O[C@@H]45)O[C@@H]23`: the viability (% of control) in assay [1] was 90.7% [at 0.177 µM]. The viability, % of control in assay [2] was 87.9% [at 0.177 µM].

With `COC(O)(CC(C)C)C1Oc2cc(C)[nH]c(=O)c2O1` (stereo not drawn), the Potency result in assay [1] and in assay [2] was “inactive” throughout.

`COc1cc([C@H]2OC[C@@H]3[C@@H](c4ccc(O[C@@H]5O[C@H](CO)[C@@H](O)[C@H](O)[C@H]5O)c(OC)c4)OC[C@]23O)ccc1O`: the Potency result in assay [1] and in assay [2] was “inactive” in each case.

`C=CC(C)(O)CO[C@@H]1O[C@H](CO)[C@@H](O)[C@H](O)[C@H]1O` (stereo partly drawn): the Potency result in assay [1] and in assay [2] was “inactive” each time.

Regarding `CC1(C)C=Cc2c(ccc3c2N=C2C(C)(C)[C@@H]4C[C@]56CCCN5C(=O)[C@@]4(C[C@]23O)NC6=O)O1`, the Potency entry in assay [1] and in assay [2] was “inactive” throughout.
